# Test results as given in the supplement of paper PMC8728848.
# Only a selection was taken, and the strongest signals are over-represented in it overall.
# B1: Clec39 (Caenorhabditis elegans) (protein)
# chain: MTSFYDNSSSSSKPVPLKTSRAQKIQILIFDNWKLILYGAISTLILVLAIMFSTLFFALPAANCDENSEPTKYYTTNAEITTTITTTNQKTTSTASSHLTTISSSATQIYSESSSSSTSQSTFTQSPPEISTTTIAPSDFSCQHGFTLVNNKCWKLVTSNQARPDADKICNGYGGATLFSIKSEQDNRAMIHFVKGQDIDFLWSGLLCSAGEPISCIWDIENGSTANYSNFADGFPNIVYGNCVYFITSGDEAGQWGNEQCGQVMNFVCELPATFQGKDGCKNNYEKSCYLRFDLNLTVPQAQNFCLEKCANLVSIHSANEVRFIMTIYDFIGEILIGALAPAQDFIYWLDGTPANYNNLKFFYNSTCVHMTVAPGMQNVGKWFTRFCTETGKFLCKRSIKNSCT
# How the values were obtained:
# Experiment in all cases: glycan array binding signal (z-score within array); higher = stronger binding
# Details in all cases: glycan notation: IUPAC condensed, linker removed
# [1] = target: GlcNAc(b1-3)Gal(b1-4)GlcNAc(b1-3)Gal(b1-4)GlcNAc(b1-3)Gal(b1-4)GlcNAc(b1-2)Man(a1-3)[GlcNAc(b1-3)Gal(b1-4)GlcNAc(b1-3)Gal(b1-4)GlcNAc(b1-3)Gal(b1-4)GlcNAc(b1-2)Man(a1-6)]Man(b1-4)GlcNAc(b1-4)GlcNAc
# Method in brief: (§1)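 Glycan array data came from 3228 arrays in the Consortium for Functional Glycomics database, and only arrays with an available protein sequence were kept. Glycan names were put into IUPAC-condensed notation, and columns mapping to the same glycan were averaged. The binding signal is a within-array Z-score, averaged across arrays of one protein sequence run at different concentrations or buffers and across linkers. A negative Z-score can be read as non-binding.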
# [2] = target: GlcNAc(b1-3)[GlcNAc(b1-4)][GlcNAc(b1-6)]GlcNAc
# Method in brief: as §1
# [3] = target: Kdn(a2-6)Gal(b1-4)GlcNAc
# Method in brief: as §1
# [4] = target: Man(a1-2)Man(a1-3)[Man(a1-2)Man(a1-6)]Man
# Method in brief: as §1
# [5] = target: Man(a1-2)Man(a1-3)[Man(a1-2)Man(a1-6)]Man(a1-6)[Man(a1-2)Man(a1-2)Man(a1-3)]Man
# Method in brief: as §1
# [6] = target: Man(a1-3)[Man(a1-6)]Man
# Method in brief: as §1
# [7] = target: Neu5Ac(a2-3)Gal(b1-3)GlcNAc(b1-2)[Neu5Ac(a2-3)Gal(b1-3)GlcNAc(b1-4)]Man(a1-6)[Neu5Ac(a2-3)Gal(b1-3)GlcNAc(b1-2)Man(a1-3)]Man(b1-4)GlcNAc(b1-4)GlcNAc
# Method in brief: as §1
# [8] = target: Neu5Ac(a2-3)Gal(b1-3)GlcNAc(b1-3)Gal(b1-3)GlcNAc
# Method in brief: as §1
# [9] = target: Neu5Ac(a2-3)Gal(b1-4)GlcNAc(b1-2)Man(a1-3)[GlcNAc(b1-4)][Neu5Ac(a2-3)Gal(b1-4)GlcNAc(b1-2)Man(a1-6)]Man(b1-4)GlcNAc(b1-4)GlcNAc
# Method in brief: as §1
# [10] = target: Neu5Ac(a2-3)Gal(b1-4)GlcNAc(b1-2)Man(a1-3)[Neu5Ac(a2-6)Gal(b1-4)GlcNAc(b1-2)Man(a1-6)]Man(b1-4)GlcNAc(b1-4)GlcNAc
# Method in brief: as §1
# [11] = target: Neu5Ac(a2-3)Gal(b1-4)GlcNAc(b1-3)Gal(b1-4)GlcNAc(b1-3)[Neu5Ac(a2-3)Gal(b1-4)GlcNAc(b1-3)Gal(b1-4)GlcNAc(b1-6)]GalNAc
# Method in brief: as §1
# [12] = target: Neu5Ac(a2-3)Gal(b1-4)[Fuc(a1-3)]GlcNAc(b1-3)GalNAc
# Method in brief: as §1
# [13] = target: Neu5Ac(a2-3)Gal6S(b1-4)[Fuc(a1-3)]GlcNAc
# Method in brief: as §1
# [14] = target: Neu5Ac(a2-6)Gal(b1-4)GlcNAc
# Method in brief: as §1
# [15] = target: Neu5Ac(a2-6)Gal(b1-4)GlcNAc(b1-2)Man(a1-3)[Gal(b1-4)GlcNAc(b1-2)Man(a1-6)]Man(b1-4)GlcNAc(b1-4)GlcNAc
# Method in brief: as §1
# [16] = target: Neu5Ac(a2-6)Gal(b1-4)GlcNAc(b1-2)Man(a1-3)[GlcNAc(b1-2)Man(a1-6)]Man(b1-4)GlcNAc(b1-4)GlcNAc
# Method in brief: as §1
# [17] = target: Neu5Ac(a2-6)Gal(b1-4)GlcNAc(b1-2)Man(a1-3)[Neu5Ac(a2-3)Gal(b1-4)GlcNAc(b1-2)Man(a1-6)]Man(b1-4)GlcNAc(b1-4)GlcNAc
# Method in brief: as §1
# [18] = target: Neu5Ac(a2-6)Gal(b1-4)GlcNAc(b1-6)GalNAc
# Method in brief: as §1
# [19] = target: Neu5Ac(a2-8)Neu5Ac(a2-3)Gal(b1-3)GalNAc(b1-4)[Neu5Ac(a2-8)Neu5Ac(a2-3)]Gal(b1-4)Glc
# Method in brief: as §1
# [20] = target: Neu5Ac(a2-8)Neu5Ac(a2-8)Neu5Ac(a2-3)[Gal(b1-3)GalNAc(b1-4)]Gal(b1-4)Glc
# Method in brief: as §1
# [21] = target: Neu5Ac(b2-6)Gal(b1-4)GlcNAc
# Method in brief: as §1
# [22] = target: Neu5Gc(a2-3)Gal(b1-3)[Fuc(a1-4)]GlcNAc
# Method in brief: as §1
binder,measurement,setting,value
B1,glycan array binding signal (z-score),[1],-0.221
same,glycan array binding signal (z-score),[2],0.102
same,glycan array binding signal (z-score),[3],0.204
same,glycan array binding signal (z-score),[4],-0.005
same,glycan array binding signal (z-score),[5],0.088
same,glycan array binding signal (z-score),[6],0.047
same,glycan array binding signal (z-score),[7],0.47
same,glycan array binding signal (z-score),[8],-0.142
same,glycan array binding signal (z-score),[9],1.43
same,glycan array binding signal (z-score),[10],2.22
same,glycan array binding signal (z-score),[11],-0.101
same,glycan array binding signal (z-score),[12],4.34
same,glycan array binding signal (z-score),[13],-1.24
same,glycan array binding signal (z-score),[14],-1.22
same,glycan array binding signal (z-score),[15],0.815
same,glycan array binding signal (z-score),[16],0.613
same,glycan array binding signal (z-score),[17],-0.493
same,glycan array binding signal (z-score),[18],-0.055
same,glycan array binding signal (z-score),[19],1.4
same,glycan array binding signal (z-score),[20],0.076
same,glycan array binding signal (z-score),[21],-0.632
same,glycan array binding signal (z-score),[22],1.01
